Records with an inconclusive call do not appear. Active and inactive are the calls of the source. Unless noted, calls follow the shape of the dose curve; as a rule, active = well fitted curve in the direction sought with a large enough effect in the repeat runs; inconclusive = weak or mixed curves; inactive = no such curve, though single readings can be large; an effect the other way counts as inactive or inconclusive.
Legend:
[1] = qHTS assay to identify small molecule antagonists of the androgen receptor (AR) signaling pathway using the MDA cell line in the presence of 0.5 nM R1881 - cell viability counter screen (AID 1259242); also: nearly all actives have a fitted effect of over 45% in size
Outline: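 Viability of MDA-kb2 cells was multiplexed with the luciferase AR readout; after 16 hr with compounds and R1881 at 0.5 nM final, CellTiter-Fluor fluorescence was recorded.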

[2] = target: Androgen receptor (Homo sapiens) (UniProt P10275); assay: qHTS assay to identify small molecule antagonists of the androgen receptor (AR) signaling pathway using the MDA cell line in the presence of 0.5 nM R1881 (AID 1259243); also: nearly all actives have a fitted effect of over 50% in size; also: potency is read from the fitted curve at half-maximal effect
Outline: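 Reporter cells cultured without CO2 receive test chemicals, then 0.5 nM R1881 final; after 16 hr at 37C, ONE-Glo is added and light output recorded.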

[3] = qHTS assay to identify small molecule HDAC inhibitors (AID 1259364);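 also: wild-type HCT-116 cells with endogenous class I/II HDAC activity; top concentration of the series differs between compounds; nearly all actives have a fitted effect of over 45% in size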
Outline: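 Read-out: luminescence of HDAC-Glo I/II reagent, 30 min RT, reflecting class I/II deacetylase activity in whole HCT-116 cells pre-exposed 2 h to DMSO-dissolved compounds.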

[4] = qHTS assay to identify small molecule HDAC inhibitors - cell viability counter screen (AID 1259365); also: series mostly up to about 92 µM; nearly all actives have a fitted effect of over 50% in size
Outline: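 After overnight seeding at 1,500 cells per well, wild-type HCT-116 cultures took up compounds in DMSO for 2hr at 37 C. Viable cell content came from luminescence with CellTiter-Glo.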

[5] = qHTS assay to identify small molecule agonists of the sonic hedgehog signaling (Shh) pathway - cell viability counter screen (AID 1259366); also: nearly all actives have a fitted effect of over 50% in size
Outline: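 Same-well cytotoxicity read. Gli1-Luc reporter 3T3 cells; compounds 24hr, 37C/5% CO2; CellTiter-Fluor fluorescence.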

[6] = qHTS assay to identify small molecule antagonists of the sonic hedgehog signaling (Shh) pathway - cell viability counter screen (AID 1259367); also: nearly all actives have a fitted effect of over 55% in size
Outline: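 After a 4 hr settling period, 3T3 Gli1-Luc cells were treated with DMSO-dissolved chemicals and conditioned medium, kept 24 hr at 37C in 5% CO2, and assayed for viability by CellTiter-Fluor fluorescence following 1 hr reagent incubation.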

[7] = qHTS assay to identify small molecule agonists of the sonic hedgehog signaling (Shh) pathway (AID 1259368; calls by dose curve;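 also: NIH/3T3-derived 3T3Gli1-Luc cells carrying a stable Gli1-driven firefly luciferase reporter; series mostly up to about 92 µM; nearly all actives have a fitted effect of over 15% in size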)
Outline: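 A Gli1 transcriptional response element controlled firefly luciferase in 3T3Gli1-Luc cells. Compounds and a positive control were added 4 hr after plating, and cells were incubated a further 24 hr at 37 C before luminescence detection.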

[8] = target: Estrogen receptor beta (Homo sapiens) (UniProt Q92731); assay: qHTS assay to identify small molecule agonists of the estrogen receptor beta (ER-beta) signaling pathway (AID 1259377; active = well fitted activation curve with a large enough effect in the signal ratio in the repeat runs, not every such curve was filed as active; the % refers to the signal ratio)
Outline: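 Read-out: beta-lactamase FRET fluorescence. Cell line: ER-beta-UAS-bla HEK293T in 2% charcoal-stripped FBS. Exposure: 16 hr at 37C. Substrate step: 2 h at room temperature.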

[9] = target: Estrogen receptor beta (Homo sapiens) (UniProt Q92731); assay: qHTS assay to identify small molecule antagonists of the estrogen receptor beta (ER-beta) signaling pathway (AID 1259378; active = well fitted inhibition curve with a large enough effect in the signal ratio in the repeat runs, not every such curve was filed as active; the % refers to the signal ratio; also: potency is read from the fitted curve at half-maximal effect)
Outline: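 ER-beta-UAS-bla HEK293T (GripTite) cells in 2% charcoal-stripped FBS medium were preincubated 6 hr at 37C, dosed with compound, then stimulated with 1 nM E2 (final) for 16 hr; beta-lactamase reporter read by B/G FRET fluorescence after 2 hr substrate loading.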

[10] = qHTS assay to identify small molecule agonists of the androgen receptor (AR) signaling pathway in the presence of an antagonist - cell viability counter screen (AID 1259379);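 also: MDA-kb2 human breast cancer cells carrying an MMTV luciferase reporter; series mostly up to about 92 µM; nearly all actives have a fitted effect of over 25% in size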
Outline: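 Seed MDA-kb2 at 3,000 cells/well; incubate 5 hr, 37C, 0% CO2. Add nilutamide to 3.0uM final, then pin compounds at 15 concentrations. Incubate 16 hr. Add CellTiter-Fluor at 15 hr, read fluorescence after 1 hr.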

[11] = target: Androgen receptor (Homo sapiens) (UniProt P10275); assay: qHTS assay to identify small molecule agonists of the androgen receptor (AR) signaling pathway in the presence of an antagonist (AID 1259381; calls by dose curve; also: nearly all actives have a fitted effect of over 15% in size)
Outline: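 Test compounds at 15 concentrations were incubated for 16hr with MDA-kb2 reporter cells in presence of 3.0uM nilutamide (final). Signal: ONE-Glo luciferase luminescence.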

[12] = qHTS assay to identify small molecule antagonists of the estrogen receptor beta (ER-beta) signaling pathway - cell viability counter screen (AID 1259382); also: nearly all actives have a fitted effect of over 55% in size; also: potency is read from the fitted curve at half-maximal effect
Outline: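 In this multiplexed counter screen, cells were seeded at 2,000 per well in medium with 2% charcoal-stripped FBS and incubated 6 hr before compound and 1nM final E2 were added. Sixteen hours later, ATP-based luminescence reported viability.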

[13] = target: Estrogen receptor (Homo sapiens) (UniProt P03372); assay: qHTS assay to identify small molecule agonists of the estrogen receptor alpha (ER-alpha) signaling pathway in the presence of an antagonist (AID 1259383; calls by dose curve; also: top concentration of the series differs between compounds; nearly all actives have a fitted effect of over 15% in size)
Outline: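 Stably transfected VM7Luc4E2 reporter cells, kept 5 days in charcoal-stripped serum, received ICI-182,780 at 10.0nM final before compound addition. Following 22hr incubation at 37C and 5% CO2, luciferase signal was read by luminescence.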

[14] = qHTS assay to identify small molecule agonists or antagonists of the thyroid stimulating hormone receptor (TSHR) signaling pathway - wild type cell line counter screen (AID 1259384; calls by dose curve)
Outline: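 Wild-type HEK293 cells were plated 18 h at 37 C/5% CO2, pin-dosed with compound plus Ro20-1724 medium, held 30 min at room temperature, then given cAMP-d2 and anti-cAMP-cryptate; fluorescence was read after 1 h. Fifteen concentrations, triplicate.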

[15] = target: Thyrotropin receptor (Homo sapiens) (UniProt P16473); assay: qHTS assay to identify small molecule antagonists of the thyroid stimulating hormone receptor (TSHR) signaling pathway (AID 1259385; calls by dose curve; also: nearly all actives have a fitted effect of over 20% in size)
Outline: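 TSHR-HEK293 cells were plated and held 18 h at 37C/5% CO2, then given compound plus Ro20-1724 and stimulated with TSH at 1.5 ng/mL final. After 30 min at room temperature, cAMP was detected with cAMP-d2/anti-cAMP-cryptate (1 h) by fluorescence.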

[16] = qHTS assay to identify small molecule agonists of the estrogen receptor alpha (ER-alpha) signaling pathway in the presence of an antagonist - cell viability counter screen (AID 1259386);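 also: series mostly up to about 92 µM; cells exposed to compounds for 22 h at 37 °C before the viability read; nearly all actives have a fitted effect of over 30% in size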
Outline: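 Viability counter screen using VM7Luc4E2 (full-length ER-alpha, four ERE-luciferase). The cells were treated with compounds alongside ICI-182,780 10.0nM for 22hr, and live-cell protease fluorescence was quantified with CellTiter-Fluor.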

[17] = target: Estrogen receptor (Homo sapiens) (UniProt P03372); assay: qHTS assay to identify small molecule antagonists of the estrogen receptor alpha (ER-alpha) signaling pathway using the BG1 cell line in the presence of 0.1 nM 17-beta-estradiol (AID 1259244); also: nearly all actives have a fitted effect of over 50% in size
Outline: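 Estradiol at 0.1 nM (final) stimulates the endogenous ER-alpha of VM7Luc4E2 cells carrying an ERE-driven luciferase; compounds are co-incubated 22 h at 37C and luciferase output quantified by luminescence.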

[18] = qHTS assay to identify small molecule antagonists of the sonic hedgehog signaling (Shh) pathway (AID 1259369; calls by dose curve; also: nearly all actives have a fitted effect of over 45% in size; also: potency is read from the fitted curve at half-maximal effect)
Outline: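 For antagonist detection, the reporter line received test compounds together with conditioned medium, incubated 24hr at 37 C, 5% CO2, then luminescence was recorded following 30min room-temperature luciferase reagent incubation.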

[19] = qHTS assay to identify small molecule agonists of the estrogen receptor beta (ER-beta) signaling pathway - cell viability counter screen (AID 1259380); also: nearly all actives have a fitted effect of over 30% in size; also: potency is read from the fitted curve at half-maximal effect
Outline: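 CellTiter-Glo read, 30 min RT, same wells as bla assay; cells ER-beta-UAS-bla HEK293T; 16 hr compound, 37C; medium 2% charcoal-stripped FBS.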

[20] = qHTS assay to identify small molecule phospholipidosis (PLD) inducers (AID 1259344; active = well fitted curve in the direction sought with a large enough effect; an effect the other way counts as inactive or inconclusive; also: potency is read from the fitted curve at half-maximal effect)
Outline: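 HepG2 cells grown on collagen I take up LipidTOX Red while exposed to compound for 24 h; after fixation they are imaged at 20x and pit metrics are extracted.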
% is scaled to controls: 0 for no effect and ±100 for the full control effect.

Thyrotropin receptor (Homo sapiens), sequence (P16473 whole entry, looked up): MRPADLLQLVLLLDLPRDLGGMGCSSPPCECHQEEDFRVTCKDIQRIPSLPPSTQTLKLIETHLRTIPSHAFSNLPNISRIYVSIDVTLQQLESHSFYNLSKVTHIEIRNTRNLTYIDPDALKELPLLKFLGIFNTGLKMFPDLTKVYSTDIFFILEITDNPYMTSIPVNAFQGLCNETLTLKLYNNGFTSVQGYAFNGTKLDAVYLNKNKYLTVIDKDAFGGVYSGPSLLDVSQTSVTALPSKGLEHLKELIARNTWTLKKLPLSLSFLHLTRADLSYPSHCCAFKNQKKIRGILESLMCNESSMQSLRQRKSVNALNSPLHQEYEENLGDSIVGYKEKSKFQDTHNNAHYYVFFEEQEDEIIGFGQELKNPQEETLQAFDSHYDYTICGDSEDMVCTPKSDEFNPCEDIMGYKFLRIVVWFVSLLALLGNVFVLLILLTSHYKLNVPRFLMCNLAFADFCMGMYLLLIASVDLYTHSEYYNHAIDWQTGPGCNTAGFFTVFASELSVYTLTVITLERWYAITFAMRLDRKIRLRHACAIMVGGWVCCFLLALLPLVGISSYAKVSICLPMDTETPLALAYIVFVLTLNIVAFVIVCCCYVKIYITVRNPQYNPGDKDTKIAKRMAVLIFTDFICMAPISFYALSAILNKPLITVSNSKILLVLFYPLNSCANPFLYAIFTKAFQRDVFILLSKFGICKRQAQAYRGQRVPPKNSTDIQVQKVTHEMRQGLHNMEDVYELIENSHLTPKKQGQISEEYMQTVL
Androgen receptor (Homo sapiens), sequence (P10275 whole entry, looked up): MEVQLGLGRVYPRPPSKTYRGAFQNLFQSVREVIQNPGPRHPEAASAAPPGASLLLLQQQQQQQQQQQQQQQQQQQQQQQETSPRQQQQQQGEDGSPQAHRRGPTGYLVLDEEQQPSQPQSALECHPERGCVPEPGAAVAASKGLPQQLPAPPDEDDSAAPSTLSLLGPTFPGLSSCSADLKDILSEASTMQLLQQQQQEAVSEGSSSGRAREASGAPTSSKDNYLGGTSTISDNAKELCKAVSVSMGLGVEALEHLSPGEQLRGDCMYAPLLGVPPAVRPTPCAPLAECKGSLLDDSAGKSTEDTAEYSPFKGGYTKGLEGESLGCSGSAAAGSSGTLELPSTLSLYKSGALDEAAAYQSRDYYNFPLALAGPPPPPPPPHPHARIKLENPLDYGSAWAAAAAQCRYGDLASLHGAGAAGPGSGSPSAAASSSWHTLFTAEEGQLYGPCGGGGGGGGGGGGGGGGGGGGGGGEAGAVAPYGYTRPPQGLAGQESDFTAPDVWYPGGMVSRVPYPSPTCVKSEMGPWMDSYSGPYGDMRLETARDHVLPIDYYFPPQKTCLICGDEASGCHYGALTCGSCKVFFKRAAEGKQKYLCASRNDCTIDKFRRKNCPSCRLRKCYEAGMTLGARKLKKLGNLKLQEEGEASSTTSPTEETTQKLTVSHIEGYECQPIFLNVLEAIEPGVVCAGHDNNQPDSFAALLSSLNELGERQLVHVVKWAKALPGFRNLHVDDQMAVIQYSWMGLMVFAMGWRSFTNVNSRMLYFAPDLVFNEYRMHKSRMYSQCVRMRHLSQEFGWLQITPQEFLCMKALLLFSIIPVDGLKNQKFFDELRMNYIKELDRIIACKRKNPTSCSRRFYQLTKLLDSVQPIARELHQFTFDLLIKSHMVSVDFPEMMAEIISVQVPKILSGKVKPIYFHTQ
Estrogen receptor (Homo sapiens), sequence (P03372 whole entry, looked up): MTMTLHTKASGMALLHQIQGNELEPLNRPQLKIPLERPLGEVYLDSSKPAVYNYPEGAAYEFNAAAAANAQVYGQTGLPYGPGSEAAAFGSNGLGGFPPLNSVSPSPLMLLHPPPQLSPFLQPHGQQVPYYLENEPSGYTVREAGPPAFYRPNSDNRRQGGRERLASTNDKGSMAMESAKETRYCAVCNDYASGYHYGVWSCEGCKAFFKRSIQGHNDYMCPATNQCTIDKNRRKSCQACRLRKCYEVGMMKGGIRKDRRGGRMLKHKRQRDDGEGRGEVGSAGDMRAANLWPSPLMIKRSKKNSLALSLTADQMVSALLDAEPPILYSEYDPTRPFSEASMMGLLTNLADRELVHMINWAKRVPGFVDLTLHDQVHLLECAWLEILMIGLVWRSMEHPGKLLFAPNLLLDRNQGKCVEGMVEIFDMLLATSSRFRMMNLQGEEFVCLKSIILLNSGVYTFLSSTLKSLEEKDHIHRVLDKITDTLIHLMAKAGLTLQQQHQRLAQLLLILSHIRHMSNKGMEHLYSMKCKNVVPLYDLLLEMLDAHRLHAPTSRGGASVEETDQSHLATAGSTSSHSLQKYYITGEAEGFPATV
Estrogen receptor beta (Homo sapiens), sequence (Q92731 whole entry, looked up): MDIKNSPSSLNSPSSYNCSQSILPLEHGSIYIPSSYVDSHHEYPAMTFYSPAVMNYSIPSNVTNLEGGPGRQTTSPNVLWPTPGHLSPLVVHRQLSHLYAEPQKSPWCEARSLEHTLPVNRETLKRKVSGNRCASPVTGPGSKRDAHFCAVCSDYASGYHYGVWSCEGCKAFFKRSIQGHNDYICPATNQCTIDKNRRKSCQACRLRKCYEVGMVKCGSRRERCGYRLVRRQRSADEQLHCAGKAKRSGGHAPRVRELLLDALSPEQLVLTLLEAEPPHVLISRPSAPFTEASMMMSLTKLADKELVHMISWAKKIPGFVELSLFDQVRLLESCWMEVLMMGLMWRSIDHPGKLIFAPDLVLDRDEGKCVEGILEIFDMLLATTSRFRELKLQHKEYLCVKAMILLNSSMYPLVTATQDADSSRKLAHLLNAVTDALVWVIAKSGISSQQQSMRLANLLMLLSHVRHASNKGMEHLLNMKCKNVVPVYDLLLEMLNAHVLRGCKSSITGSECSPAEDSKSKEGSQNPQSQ

C[C@@H]1C[C@H]2O[C@@]3(O[C@@H]2C(C)(C)O)[C@H](O)[C@@]2(C)[C@@H]4CC[C@H]5C(C)(C)[C@@H](O[C@@H]6OC[C@@H](O)[C@H](O)[C@H]6O)CC[C@@]56C[C@@]46CC[C@]2(C)[C@@H]13
inactive: Potency [1] | Potency [2] | Potency [3] | Potency [4] | Potency [5] | Potency [6] | outcome [7] | Potency [8] | Potency [9] | Potency [10] | Potency [11] | Potency [12] | Potency [13] | Potency [14] | Potency [15] | Potency [16]

O[C@@H](COc1cccc2ncccc12)CN1CCN(C2c3ccccc3[C@@H]3[C@H](c4ccccc42)C3(F)F)CC1 (stereo partly specified)
active: Potency [2] 13.3 µM | Potency [18] 13.3 µM | Potency [9] 16.8 µM | Potency [19] 26.6 µM
inactive: Potency [1] | Potency [17] | Potency [3] | Potency [8] | Potency [10] | Potency [13] | Potency [14] | Potency [15] | Potency [16]

CC(COCCO)OCCO (stereo unspecified)
inactive: Potency [1] | Potency [2] | Potency [3] | Potency [4] | Potency [5] | Potency [6] | outcome [7] | Potency [18] | Potency [10] | Potency [19] | Potency [11] | Potency [12] | Potency [14] | Potency [15] | Potency [16]

NCc1ccccc1Sc1ccccc1CO
inactive: Potency [1] | Potency [2] | Potency [17] | Potency [20] | Potency [3] | Potency [4] | Potency [5] | Potency [6] | outcome [7] | Potency [18] | Potency [8] | Potency [9] | Potency [10] | Potency [19] | Potency [11] | Potency [12] | Potency [13] | Potency [14] | Potency [15] | Potency [16]

OCCNCc1ccccc1
inactive: Potency [1] | Potency [2] | Potency [3] | Potency [4] | Potency [5] | Potency [6] | outcome [7] | Potency [18] | Potency [8] | Potency [9] | Potency [10] | Potency [19] | Potency [11] | Potency [12] | Potency [13] | Potency [16]

CC(=O)OC[C@H]1O[C@@H](n2ncc(=O)[nH]c2=O)[C@H](OC(C)=O)[C@@H]1OC(C)=O
active: Potency [19] 1.33 µM
inactive: Potency [1] | Potency [2] | Potency [17] | Potency [20] | Potency [3] | Potency [5] | Potency [6] | outcome [7] | Potency [18] | Potency [10] | Potency [11] | Potency [13] | Potency [14] | Potency [15] | Potency [16]

COC(=O)C1=C(C)NC(COC(N)=O)=C(C(=O)OC(C)C)C1c1cccc(Cl)c1Cl (stereo unspecified)
inactive: Potency [1] | Potency [2] | Potency [17] | PLD induction [20] -2.54% [at 7.66 µM] | Potency [3] | Potency [4] | Potency [5] | outcome [7] | Potency [8] | Potency [9] | Potency [10] | Potency [11] | Potency [12] | Potency [13] | Potency [14] | Potency [15] | Potency [16]

COc1cc2nc(Cl)nc(N)c2cc1OC
inactive: Potency [1] | Potency [2] | Potency [17] | Potency [3] | Potency [4] | Potency [5] | Potency [6] | outcome [7] | Potency [10] | Potency [19] | Potency [11] | Potency [12] | Potency [13] | Potency [16]

CN1CCC(=C2c3ccccc3Sc3ccccc32)CC1
active: Potency [2] 23.7 µM | Potency [20] 10 µM | Potency [19] 23.7 µM | Potency [12] 21.1 µM
inactive: Potency [1] | Potency [3] | Potency [4] | Potency [5] | Potency [6] | outcome [7] | Potency [10] | Potency [11] | Potency [13] | Potency [16]

CCCn1cnc2c1c(=O)n(CCCCC(C)=O)c(=O)n2C
inactive: Potency [1] | Potency [2] | Potency [17] | Potency [20] | Potency [3] | Potency [4] | Potency [5] | Potency [6] | outcome [7] | Potency [8] | Potency [9] | Potency [10] | Potency [19] | Potency [11] | Potency [12] | Potency [13] | Potency [14] | Potency [16]

Nc1cccc([N+](=O)[O-])c1
inactive: Potency [1] | Potency [2] | Potency [17] | Potency [3] | Potency [5] | Potency [6] | outcome [7] | Potency [18] | Potency [9] | Potency [10] | Potency [19] | Potency [11] | Potency [12] | Potency [13] | Potency [16]

O=C1CCCCCCCCCCCC(=O)OCCO1
inactive: Potency [1] | Potency [2] | Potency [17] | Potency [3] | Potency [4] | Potency [5] | Potency [6] | outcome [7] | Potency [18] | Potency [8] | Potency [9] | Potency [10] | Potency [19] | Potency [11] | Potency [12] | Potency [13] | Potency [14] | Potency [16]

C[C@@H](c1ncncc1F)C(O)(Cn1cncn1)c1ccc(F)cc1F (stereo partly specified)
inactive: Potency [1] | Potency [2] | Potency [20] | Potency [3] | Potency [5] | Potency [6] | outcome [7] | Potency [18] | Potency [10] | Potency [19] | Potency [11] | Potency [12] | Potency [13] | Potency [14] | Potency [15] | Potency [16]

NCCCN1CCOCC1
inactive: Potency [1] | Potency [2] | Potency [3] | Potency [4] | Potency [5] | Potency [6] | outcome [7] | Potency [18] | Potency [8] | Potency [9] | Potency [10] | Potency [19] | Potency [11] | Potency [12] | Potency [13] | Potency [14] | Potency [15] | Potency [16]

Source: PubChem BioAssay (Tox21)
